D1 mod – D1 CRE-luciferase signal change, two-sided – cell-based, HEK293 D1, dopamine EC30, D1 allosteric modulator project, primary screen; D(1A) dopamine receptor (Homo sapiens), P21728; dopamine EC30 potentiation; actives deviate in either direction; B-score at 10 µM; actives 5.9% (n = 58,000); AID 641, 2007;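 active = luminescence count or its row- and column-corrected plate score outside the 99.7% band of the plate's sample wells, on either side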
Target sequence (P21728 whole entry, looked up): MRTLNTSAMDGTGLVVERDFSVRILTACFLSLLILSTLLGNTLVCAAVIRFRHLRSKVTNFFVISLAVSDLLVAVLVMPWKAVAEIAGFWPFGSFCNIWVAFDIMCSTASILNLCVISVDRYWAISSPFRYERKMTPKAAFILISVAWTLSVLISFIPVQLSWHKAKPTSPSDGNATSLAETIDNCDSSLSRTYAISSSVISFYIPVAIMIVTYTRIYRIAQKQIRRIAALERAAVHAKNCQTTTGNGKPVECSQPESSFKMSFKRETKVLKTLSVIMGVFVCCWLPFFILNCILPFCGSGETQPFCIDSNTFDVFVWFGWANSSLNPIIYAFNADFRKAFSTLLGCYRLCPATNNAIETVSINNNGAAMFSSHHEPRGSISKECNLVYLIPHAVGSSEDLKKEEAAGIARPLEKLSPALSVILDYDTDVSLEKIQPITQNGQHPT
hDAT+cocaine – changed hDAT dopamine uptake under cocaine IC80, either direction, primary screen, cocaine antagonist project, cell-based, LLC-PK1 hDAT, [14C]-dopamine uptake, MLSMR. LLC-PK1 hDAT cells, [14C]-dopamine uptake with cocaine IC80; actives deviate in either direction. B-score at 10 µM. actives 1.3% (n = 110,000). AID 449768, 2010;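 active = Z score or B-score, a plate-position-corrected score, falls beyond the plate's 99.7% confidence bounds, in either direction; inactive = both scores lie inside the 99.7% bounds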
BAP1 inh – inhibitors of BAP1 deubiquitinase, primary screen, biochemical, Ub-AMC fluorescence, kinetic. AID 436, 2006. actives 0.48% (n = 72,000). recombinant BAP1, Ub-AMC hydrolysis fluorescence kinetic; active compounds read low. Ubiquitin carboxyl-terminal hydrolase BAP1 (Homo sapiens), Q92560. calls only at 20 µM;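 active = activity remaining at or below 50% of control, provided the compound also passes the data quality filters; inactive = the rest, including low values that fail the filters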
D1 mod confirm – D1 receptor positive allosteric modulators, retest, confirmation, cell-based, HEK293 D1, CRE-luciferase, duplicate; shares compounds with D1 mod; dopamine EC30 potentiation; active compounds read high; luminescence at 10 µM; actives 88% (n = 2,200); AID 642, 2007;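 active = luminescence in either of two replicates above the same-plate mean plus 3 SD of the low-dose dopamine control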
D1 ag no DA – D1 receptor agonism without dopamine, confirmation, mechanism study for D1 allosteric modulator project, cell-based, HEK293 D1, CRE-luciferase, secondary assay 1; shares compounds with D1 mod; luminescence at 10 µM; actives 0.8% (n = 1,900); luminescence, no dopamine; active compounds read high; in the data active = luminescence above about 3900
Isoprot counter – counter-screen for D1 modulators: isoproterenol response in HEK293 cells; shares compounds with D1 mod; HEK293 D1 CRE-luciferase, isoproterenol EC30 counter-screen; active compounds read high; luminescence at 10 µM; actives 63% (n = 2,200);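 active = luminescence in either replicate above plate mean of wells with a partly effective reference agonist dose plus 3 SD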;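 note: isoproterenol raises cAMP through native beta-adrenoceptor Gs so signal bypasses D1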
Large screens that a line does not name were inactive (follow-up assays come after a bar, where shown). The sample as a whole holds a higher share of hits than the screen did.

COc1cccc(C(=O)OCCN2C(=O)c3ccccc3C2=O)c1OC	D1 mod 3.14 | D1 mod confirm 5788 | D1 ag no DA inactive | Isoprot counter 3180
CC1C=Cc2ccccc2N1C(=O)c1ccccc1 (centres undefined)	D1 mod 4 | D1 mod confirm 9976 | D1 ag no DA inactive | Isoprot counter inactive
COc1ccc(-c2cc(C(F)(F)F)nc(NCc3ccco3)n2)cc1OC	none (no result: D1 mod, BAP1 inh)
CCCCCCC1CCC(c2ccc(C(N)=O)c(Cl)n2)CC1 (centres undefined)	none (no result: D1 mod, hDAT+cocaine)
CC(C)Sc1nc2c(c(=O)[nH]c(=O)n2C)n1CCc1ccccc1	D1 mod 26 | D1 mod confirm 24288 | D1 ag no DA inactive | Isoprot counter 4184
Cc1ccc(Cn2c(SCC(C)C)nc3c2c(=O)[nH]c(=O)n3C)cc1	D1 mod 7 | D1 mod confirm 15640 | D1 ag no DA inactive | Isoprot counter 3544
COc1ccc(-c2nnc3sc(C(C)N4C(=O)c5ccccc5C4=O)nn23)cc1 (centres undefined)	D1 mod 9.32 | D1 mod confirm 10292 | D1 ag no DA inactive | Isoprot counter 5324
N#CCCN(CCC#N)S(=O)(=O)c1ccccc1	none (no result: D1 mod, hDAT+cocaine)
CCN(CC)c1ccc(C(=O)Nc2nc3ccc4nc(C)sc4c3s2)cc1	none (no result: D1 mod, hDAT+cocaine)
Cc1ccc(NC(=O)c2cc3c(=O)oc4ccccc4c3s2)cc1C	none (no result: D1 mod, hDAT+cocaine)
c1ccc(CN2CCN(c3nc(-c4ccccc4)nc(-n4ccnc4)n3)CC2)cc1	none
CCCCn1c(NC(C)CC)nc2c1c(=O)[nH]c(=O)n2C (centres undefined)	D1 mod 11 | D1 mod confirm 21532 | D1 ag no DA inactive | Isoprot counter 5652
O=c1cc(-c2ccccc2)c2ccc(Oc3ccc(C(F)(F)F)cc3[N+](=O)[O-])cc2o1	none (no result: D1 mod, hDAT+cocaine)
CCOC(=O)C1CCN(c2ncnc3c2cnn3-c2ccccc2)CC1	none
Cn1c(COc2ccccc2)nnc1SCC(=O)Nc1ccc(N2CCOCC2)c(Cl)c1	none
Cc1nnc(SCc2cc(=O)oc3cc(O)ccc23)s1	none (no result: D1 mod, hDAT+cocaine)
CC(C)(C)c1ccc(S(=O)(=O)N2CCN(c3ccc([N+](=O)[O-])cc3)CC2)cc1	none (no result: D1 mod, hDAT+cocaine)
CCn1cc(C(=O)NCc2ccc3c(c2)OCO3)c(=O)c2cc(S(=O)(=O)N3CCOCC3)ccc21	D1 mod 3.7 | D1 mod confirm 10664 | D1 ag no DA inactive | Isoprot counter 3524
CCOP(=O)(OCC)C(Nc1ccc(Br)cc1)c1cc(Br)ccc1O (centres undefined)	none (no result: D1 mod, hDAT+cocaine)
COCCN1Cc2cccc(C(=O)NC(C)c3cccs3)c2C1=O (centres undefined)	none (no result: D1 mod, BAP1 inh)
Cc1ccc(NC(=O)c2cc(C)on2)cc1	none
CCOC(=O)c1cccc(NC(=O)COc2ccc(OC)cc2)c1	none (no result: D1 mod, hDAT+cocaine)
CCC(=O)NC(c1ccccc1)c1ccc2cccnc2c1O (centres undefined)	none (no result: D1 mod, hDAT+cocaine)
Cc1cccc(-c2nnc(NC(=O)C(F)(F)F)s2)c1	none (no result: D1 mod, hDAT+cocaine)
COc1cc(C=Nc2c(C)n(C)n(-c3ccccc3)c2=O)ccc1OC(C)=O	none (no result: D1 mod, hDAT+cocaine)
FC(F)(F)c1cc(-c2ccco2)nc(NCc2cccs2)n1	none (no result: D1 mod, BAP1 inh)
Cc1noc(C)c1CSc1nc2[nH]ncc2c(=O)n1-c1ccccc1	D1 mod 11.2 | D1 mod confirm 14168 | D1 ag no DA inactive | Isoprot counter 10060
O=C(Oc1ccc(-c2nc3ccc([N+](=O)[O-])cc3[nH]2)cc1)C1CCCCC1	none (no result: D1 mod, hDAT+cocaine)
N#Cc1sc2nc3c(c(-c4ccco4)c2c1N)CCCC3	D1 mod 9.6 | D1 mod confirm 12060 | D1 ag no DA inactive | Isoprot counter 4060
NC1=NC(c2ccc(Br)cc2)n2c(nc3ccccc32)N1 (centres undefined)	D1 mod 10 | D1 mod confirm 11596 | D1 ag no DA inactive | Isoprot counter inactive
OCc1cn(-c2ccccc2)nc1-c1ccc(-c2nn(-c3ccccc3)cc2CO)cc1	none (no result: BAP1 inh)

Assay outcomes deposited in PubChem by several laboratories.
